Assay results: PubChem BioAssay (NCATS)
Results filed as inconclusive are left out. Calls of active or inactive are those of the source. The call rests on the fitted dose curve; in most records, active means well fitted curve in the direction sought with a large enough effect; inconclusive means small, poorly fitted or top-dose-only effect, or another doubt; inactive means no such curve, though single readings can be large; an effect the other way counts as inactive or inconclusive.
Potency means the concentration at half of the fitted maximal effect.

Assay: Quantitative highthroughput screen to assess conditional lethalithy of SEM cells grown in RPMI1640 with dialyzed fetal bovine serum (RPMI+ds) (AID 1963884); further: nearly all actives have a fitted effect of over 35% in size
Conditions: SEM B-ALL cells, RPMI+dialyzed FBS, CellTiter-Glo viability, 48 h; series mostly up to 45.8 µM
Method in brief: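 Each medium arm—HPLM with 10% dialyzed FBS, or RPMI1640 with 5 mM glucose and 10% untreated or dialyzed FBS—was screened against an 11-point, 3-fold compound titration for 48 h at 37 °C, with CellTiter-Glo luminescence as endpoint.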
With CN(C[C@@H]1COCCO1)S(=O)(=O)Nc1ccc2ccc3ncc(-c4cnn(C)c4)cc3c(=O)c2c1 the Potency was 0.662 µM (active).
With Cn1c(=O)c(F)c(Nc2ccc(I)cc2F)c2c(=O)n(C[C@@H](O)CO)cnc21 the Potency was 2.09 µM (active).
In the case of CC(C)n1nc(-c2ccc3oc(N)nc3c2)c2c(N)ncnc21, the Potency is reported as 0.469 µM (active).
For Cc1ccc2nc(NC(=O)CSc3nc4c(c(=O)n3-c3ccccc3)SCC4)sc2c1, the Potency was 20.9 µM (active).
In the case of NC1(C(=O)N[C@@H](CCO)c2ccc(Cl)cc2)CCN(c2ncnc3[nH]ccc23)CC1, the Potency is reported as 2.64 µM (active).

Assay: Cellular viability qHTS for adrenocortical cancer (ACC) cell line SW-13 (AID 1963989); further: nearly all actives have a fitted effect of over 65% in size;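 on activity (max response): cells grown in serum-free medium with ITS supplement; on the % scale 0 is the no-effect control and ±100 the full control effect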
Conditions: SW-13 ACC cells viability, CellTiter-Glo, 48 h; activity (max response): active compounds read low
Method in brief: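 Compound titrations (up to 46 uM final, in DMSO) were applied to SW-13 cells for 48 h at 37C/5% CO2. Reading used CellTiter-Glo after 20 min at room temperature; fitted curves yielded IC50 and efficacy.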
With COc1cc(Oc2ccnc3cc(OC)c(OC)cc23)ccc1NC(=O)NC(C)c1nccs1 (stereo not drawn) the activity (max response) was 0.628% (inactive).
For NS(=O)(=O)c1cc2c(cc1Cl)NC(C1CC3C=CC1C3)NS2(=O)=O (stereo not drawn), the activity (max response) was -7.72% (inactive).
In the case of COc1ccc(Cl)c(Nc2ncnc3cc(OCC4CCN(C)CC4)c(OC)cc23)c1, the Potency is reported as 15.8 µM (active).
For CCCCCOc1ccccc1/C(=C\SC)n1ccnc1, the Potency was 23.1 µM (active).
For O=C(c1ccc(/C=C/c2n[nH]c3ccccc23)cc1)N1CCNCC1, the activity (max response) was -10.3% (inactive).
In the case of CCOC(=O)c1ccnc(CNCC(=O)N(CC)CCN(C)C)c1, the activity (max response) is reported as -23.8% (inactive).
In the case of CC(C)C(=O)OCC(=O)[C@@]12O[C@H](C3CCCCC3)O[C@@H]1C[C@H]1[C@@H]3CCC4=CC(=O)C=C[C@]4(C)[C@H]3[C@@H](O)C[C@@]12C, the activity (max response) is reported as -10.3% (inactive).
With C=C1CCC2[C@](C)(CO)C(O)CC[C@]2(C)C1C/C=C1/C(=O)OCC1O (stereo partly drawn) the Potency was 25.1 µM (active).
In the case of O=C(O)/C(S)=C/c1ccc(I)cc1, the activity (max response) is reported as 9.8% (inactive).
In the case of CNS(=O)(=O)c1ccc2c(c1)/C(=C/c1[nH]c3c(c1CCCN1CCN(C)CC1)CCCC3)C(=O)N2, the Potency is reported as 28.2 µM (active).
For CCN1CCCC(OC(=O)C(c2ccccc2)c2ccccc2)C1 (stereo not drawn), the activity (max response) was -12.5% (inactive).
In the case of O=C1NCCN1CCN1CCC(c2cn(-c3ccc(F)cc3)c3ccc(Cl)cc23)CC1, the Potency is reported as 10.3 µM (active).
In the case of C[C@@H](OC[C@@]1(c2ccccc2)CC[C@]2(CCC(=O)N2)CN1)c1cc(C(F)(F)F)cc(C(F)(F)F)c1, the Potency is reported as 25.1 µM (active).
With O=C(/C=C/c1cccnc1)NCCCCC1CCN(C(=O)c2ccccc2)CC1 the Potency was 0.0126 µM (active).
In the case of Cc1ccc(S(=O)(=O)NC(=O)NN2CCCCCC2)cc1, the activity (max response) is reported as -2.59% (inactive).
In the case of CCc1nc(C(N)=O)c(Nc2ccc(N3CCC(N4CCN(C)CC4)CC3)c(OC)c2)nc1NC1CCOCC1, the Potency is reported as 17.8 µM (active).
In the case of CC(C(O)c1ccccc1)N(C)CCOC(c1ccccc1)c1ccccc1 (stereo not drawn), the Potency is reported as 20.6 µM (active).
In the case of Oc1cccc(-c2c3nc(c(-c4cccc(O)c4)c4ccc([nH]4)c(-c4cccc(O)c4)c4nc(c(-c5cccc(O)c5)c5ccc2[nH]5)CC4)C=C3)c1, the Potency is reported as 6.51 µM (active).
In the case of CC(C)(C(=O)O)c1ccc(C(O)CCCN2CCC(C(O)(c3ccccc3)c3ccccc3)CC2)cc1 (stereo not drawn), the activity (max response) is reported as -2.55% (inactive).
For CN(C)CCN1C(=O)c2cccc3cc(NC(N)=O)cc(c23)C1=O, the Potency was 17.8 µM (active).
In the case of Clc1cc(Cl)cc(CNc2ncncc2-c2ccc3c(c2)OCO3)c1, the Potency is reported as 10 µM (active).
For Cc1cc(OCCOCC[N+](C)(C)Cc2ccccc2)ccc1C(C)(C)CC(C)(C)C, the Potency was 5.8 µM (active).
With O=C(/C=C/c1cccc(S(=O)(=O)Nc2ccccc2)c1)NO the Potency was 3.55 µM (active).
In the case of CSc1ccc(C(=O)/C=C/c2cc(C)c(OC(C)(C)C(=O)O)c(C)c2)cc1, the Potency is reported as 35.5 µM (active).
For CN1C(C)(C)CCCC1(C)C, the activity (max response) was -4.6% (inactive).
In the case of CC(C)n1nc(-c2ccc3oc(N)nc3c2)c2c(N)ncnc21, the Potency is reported as 0.1 µM (active).
With O=C(O)C[C@H](O)C[C@H](O)/C=C/c1c(C2CC2)nc2ccccc2c1-c1ccc(F)cc1 the Potency was 3.16 µM (active).
With C=CC(=O)Nc1cccc(Nc2nc(Nc3ccc(NC4CN(CCF)C4)cc3OC)ncc2C(F)(F)F)c1 the Potency was 2.51 µM (active).
For NNc1nnc(NN)c2ccccc12, the activity (max response) was -8.18% (inactive).
With Nc1nc(F)nc2c1ncn2C1OC(COP(=O)(O)O)C(O)C1O (stereo not drawn) the activity (max response) was -0.687% (inactive).
For O=C(O)c1ccccc1NCCc1ccccc1, the activity (max response) was 9.86% (inactive).
For Cc1ccc2nc(NC(=O)CSc3nc4c(c(=O)n3-c3ccccc3)SCC4)sc2c1, the activity (max response) was -6.8% (inactive).
With C[C@@H](Nc1ncnc2[nH]c(-c3ccc(O)cc3)cc12)c1ccccc1 the Potency was 3.98 µM (active).
